Our source for the INHIBITION values is ChEMBL document CHEMBL4513216, “Probing the Open Global Health Chemical Diversity Library for Multistage-Active Starting Points for Next-Generation Antimalarials” (ACS Infect Dis, 2020).

In all, about 69,000 compounds went through this assay and about 8,600 (12%) showed an effect of 50% or more. Shown is part of a subset that was picked to be rich in strong results.

The test system of this assay is Plasmodium berghei. In words: Screen against P. berghei liver stage (PbLuc), transformed with Luciferase, at 10uM. The settings on record: tested at 10 uM. Format: functional, HepG2.
In the case of `O=C(Cc1ccccc1)N1CC[C@H]2[C@@H]1CCC(=O)N2Cc1ccncc1`, the INHIBITION is 3.25%. In the case of `COCCN1CCO[C@H]2CCN(C(=O)c3cccs3)CC[C@@H]21` it was -18.3%. As for `O=C(CN(C1=NCCCC1)c1ccccc1)c1ccccc1`, the INHIBITION was -13.4%.

Take `Nc1cncc(C(=O)N2Cc3ccccc3OC3(CCOCC3)C2)c1`: the INHIBITION worked out at 22%. The result for `CCS(=O)(=O)N1CCc2c(COC)cncc2C1` reads 23.1%; that for `CC(C)Cc1nc(OCC(N)=O)c(C#N)c2c1CCC2`, 16.6%. Consider `O=C(NCc1nc2cc(F)ccc2[nH]1)c1ccc[nH]1`, for which the INHIBITION is listed as -7.16%. In the case of `O=C(c1cncc2ccccc12)N1CCC[C@@H]1CO`, the INHIBITION stood at -10.6%. The result for `COC(=O)C1CCN(C(=O)Cn2nc(C)nc2-c2ccccc2)CC1` reads -3.48%; that for `CCc1nc(C2CCCN2C(=O)CCc2cscn2)no1` (stereo unspecified), 18.2%; that for `Cc1nc(-c2ccco2)ccc1C(=O)N1CCn2c(C)nnc2C1`, -17.6%.

With `COC(=O)C(C)NCc1ccc2[nH]c(C)c(C)c2c1` (stereo unspecified), the INHIBITION is 46.4%. The result for `CNC(=O)NC(=O)CCN1CCN(c2ccc(C(=O)OC)cc2)CC1C` (stereo unspecified) reads 23.7%; that for `Cc1cc2c(c(-c3cncc(C(=O)N4CCCC4)n3)c1)OC(CN)C2` (stereo unspecified), 57.3%.

In the case of `COCCOc1cccc(C(=O)N2CCCCC2c2nccs2)c1` (stereo unspecified), the INHIBITION was -31.5%. As for `O=C(Cc1ccsc1)N1CCCC(c2n[nH]c3ncccc23)C1` (stereo unspecified), the INHIBITION was determined as 67.7%. Take `CN(Cc1nnc2ccccn12)C(=O)CCC1CCCC1`: the INHIBITION is 54.7%. The result for `Cc1cn(Cc2ccccc2)nc1N` reads 24.8%; that for `Cc1cc(N(C)C)nc(N2CCCC2c2ccccn2)n1` (stereo unspecified), -30%. Regarding `Cc1ccc(C(=O)N2CCN(Cc3cccs3)CC2)n1C`, the INHIBITION was 19.4%. Regarding `CC1CCN(C(=O)CSCc2nc(C3CC3)no2)CC1`, the INHIBITION stood at -42.2%.

Consider `CCCS(=O)(=O)N1CCN(c2ccnc(N3CCCC3)n2)CC1`, for which the INHIBITION is given as 30.1%. In the case of `O=S(=O)(C1CC1)N1C[C@@H]2CN(Cc3ccoc3)CCO[C@@H]2C1`, the INHIBITION is reported as -64.1%. Take `CCOC(=O)[C@H]1[C@@H](O)C(=O)N(C)C12CCN(C(=O)CC(C)C)CC2`: the INHIBITION is recorded as 22.2%.

On to `O=C(NCCc1ccccc1)N1C[C@@H]2C[C@H](C(=O)N3CCCC3)[C@H](C1)O2`, for which the INHIBITION turned out to be 57.1%. With `Cc1noc(C(C)Nc2ccc(N3CCOCC3)cc2C)n1` (stereo unspecified), the INHIBITION is 23.1%.

`CCc1[nH]c2c(CNC(=O)C3CCS(=O)(=O)CC3)cc(C)cc2c1C`: the INHIBITION is on record as 48.5%. Regarding `CC(CS(C)(=O)=O)N(C(=O)CCc1ccc(Cl)s1)C1CC1` (stereo unspecified), the INHIBITION is 31.5%. The result for `NC(=O)C1CCCN1Cc1cccc(NC(=O)c2ccsc2)c1` (stereo unspecified) reads -18.4%; that for `CC(O)(CNC(=O)NCCc1ccc2c(c1)CCO2)c1ccccc1` (stereo unspecified), -5.57%. Turning to `CC(C)CN1CCC(NC(=O)c2ccc(Cl)cc2Cl)CC1`, the INHIBITION is 90.2%. As to `COCCNc1ncc(-c2cc(C)no2)c(-c2ccco2)n1`, the INHIBITION came to 47.4%.

Consider `NCC(=O)N1CCCC(O)(CN2CCN(c3ccccc3)CC2)CC1` (stereo unspecified), for which the INHIBITION is recorded as 2.55%. Turning to `CCCN1CC[C@@H]2[C@@H](CO[C@H]2CNC(=O)c2nccn2C)C1`, the INHIBITION was 34%.

As to `Cn1cc2ncn([C@H]3CCN(Cc4ccccc4)C3)c(=O)c2n1`, the INHIBITION is -25.1%. For `Cc1cccc(C(=O)N2C[C@@H]3COC[C@@H](CC(=O)N4CCCC4)[C@@H]3C2)n1`, the INHIBITION is reported as -69.3%. The result for `COc1ccc2c(c1)OCC(C(=O)NCc1ncc3c(n1)CCC3)C2` (stereo unspecified) reads -9.39%; that for `N#Cc1cccc(OCCN2CCCC2C(=O)NC2CC2)c1` (stereo unspecified), -3.21%. In the case of `COc1cc(-c2cc(OC)c(OC)c(OC)c2)ncn1`, the INHIBITION is reported as -7.79%.

Regarding `Cc1ccccc1-n1cnc(Cl)c1CO`, the INHIBITION is reported as 59.3%. `COc1cc(C)c(S(=O)(=O)CC(=O)N(C)C2CC2)cc1OC`: the INHIBITION amounted to 50.4%. Take `Cc1ccc(S(=O)(=O)NCCOc2ccc3nnc(C)n3n2)s1`: the INHIBITION was determined as 57.4%. Turning to `Cc1ccc(N2CC[C@@H]3CN(Cc4cccc(C)n4)C[C@@H]3C2)nn1`, the INHIBITION is on record as -2.41%. In the case of `Cc1noc(C)c1CN1CCC[C@]2(C[C@@H](Oc3ccccn3)CO2)C1` it was 87%; in that of `c1cncc(C[C@H]2[C@H](N3CCOCC3)CCN2Cc2nccs2)c1`, 8.85%; in that of `Cc1cc(F)ccc1N1CCC(N2C[C@@H](CN(C)C)[C@@H](CO)C2)CC1`, 38%. As for `O=C(c1ccncc1)N1CC2(CCNCC2)c2cc(Cl)ccc21`, the INHIBITION worked out at 5.04%. `Cc1cc2c(=O)n(CCSc3cnn[nH]3)cnc2s1`: the INHIBITION turned out to be 36.7%.

For the compound `Nc1nc(CCCNC(=O)c2ccc(C3CCCNC3)cc2)cs1` (stereo unspecified), the INHIBITION came out at -3.58%. For the compound `Cc1noc(C)c1C(=O)NCC(C)N1CCc2ccccc21` (stereo unspecified), the INHIBITION is 13.6%. Turning to `COCCn1c2c(ccc1=O)CCN(C(=O)NC1CC1)CC2`, the INHIBITION was found to be -3.26%.

As for `CC1=N[C@@]2(CC[C@@H]3CN(CC(C)C)C[C@@H]32)C(=O)N1C`, the INHIBITION stood at 18.5%. In the case of `CCN(Cc1noc(C)n1)C(=O)CCn1c(C)cc2ccccc21` it was 58.5%; in that of `COc1cccc(-c2ccnc3nc(N4CCCCC4)[nH]c(=O)c23)c1`, 14.3%; in that of `CCn1ncc2c1C(COC)N(C(=O)CCc1ccccc1)CC2` (stereo unspecified), 43%. The result for `Cn1cnc2c1CCN(c1ccnc(-c3ccccc3)n1)C2` reads 61.2%.

As for `CN(CCN1CCCC1=O)S(=O)(=O)CC1CCCC1`, the INHIBITION is given as 88%. In the case of `Cc1cc(CN2CCOC(C)(C(=O)N3CCOCC3)C2)no1` (stereo unspecified) it was 0.301%. With `CN(C)S(=O)(=O)N1CCC(c2ccnc(Nc3ccccn3)n2)C1` (stereo unspecified), the INHIBITION was 29.5%. For the compound `c1ccc(N2CCOC3(CCCN(c4nncs4)C3)C2)nc1` (stereo unspecified), the INHIBITION was 3.95%.

Turning to `Cc1nn(C)c2ncc(CN3CCCCCC3)cc12`, the INHIBITION is recorded as 44.9%. Regarding `Cn1nnc(NCc2ccccc2OCc2ccc(Cl)cc2)n1`, the INHIBITION is given as 4.07%. On to `O=C(NCc1ccc(Cl)cc1Cl)NCC1(O)CCSC1` (stereo unspecified), for which the INHIBITION is 31.2%. For `CC(C)n1c2ccccc2c2c1cc(C(=O)O)n2C(=O)N(C)C`, the INHIBITION is recorded as 57.5%. For the compound `CC(=O)Nc1ccc(Cl)c(C(=O)N(C)C(C)c2ccncn2)c1` (stereo unspecified), the INHIBITION is on record as 32.2%. For the compound `Cn1cccc1C(=O)NC[C@H]1C[C@@H]2CN(C(=O)c3ccno3)C[C@H]2O1`, the INHIBITION came to 42.3%. For the compound `CC(C)(C)CC(=O)NCCn1nc(C2CCNC2)c2cccnc21` (stereo unspecified), the INHIBITION is reported as 54.5%. As to `CC(=O)N[C@@H]1CN(Cc2ccc(F)cc2F)C[C@H]1c1ccc(C)o1`, the INHIBITION is reported as -14.1%. On to `CC(C)CC(=O)N(C)Cc1nc(C(F)(F)F)cs1`, for which the INHIBITION was determined as 62.9%. Take `Cn1cc(CN2CCCC3(CCN(Cc4cccnc4)C3=O)C2)cn1` (stereo unspecified): the INHIBITION was determined as 43.2%. For the compound `N#Cc1ccc(OCC(O)CN2CCC(Cn3cccn3)CC2)cc1` (stereo unspecified), the INHIBITION is 5.7%. As for `O=C(OC1CCC1)c1ncccc1C(F)(F)F`, the INHIBITION is 42.8%.

Take `CCc1noc(CN(C)Cc2ccc(N3CCCCC3)cc2)n1`: the INHIBITION was found to be 61.8%.

With `Cc1cnn(CCNCc2ccccc2OCc2ccncc2)c1`, the INHIBITION is on record as -15.5%. Consider `O=C(c1cn(CC(=O)N2CCCCCC2)c2ccccc12)C1CC1`, for which the INHIBITION came to 27.8%. As for `Cc1csc(CN2C[C@@H]3CN(CC4CCOCC4)CCO[C@@H]3C2)n1`, the INHIBITION was 47.5%. Take `Cc1nc(C)n(C2CCCN(C(=O)c3ccc(O)nc3)C2)n1` (stereo unspecified): the INHIBITION is 16.1%. Take `Cc1nc(CC(=O)N2CCN(CCOc3ccccc3)CC2)cs1`: the INHIBITION is 21.8%.

In the case of `CCC(CC)C(=O)N1CCN(Cc2cc(=O)c3ccccc3[nH]2)CC1`, the INHIBITION stood at 33.4%. As to `O=C(NCC(F)(F)F)c1ccc(-n2cncn2)nn1`, the INHIBITION is -17.8%. Turning to `N#CC1CCCN(C(=O)Cn2ncc(N3CCCC3)cc2=O)C1` (stereo unspecified), the INHIBITION stood at 44.9%.

Regarding `OCc1csc(N2CCN(Cc3cccc(F)c3)CC2)n1`, the INHIBITION was 28.7%. For `CCn1nc(C)c2c1cnn2CCNS(C)(=O)=O`, the INHIBITION amounted to 16.8%. `CCc1nc(C)ncc1C(=O)N1CCOC(c2nc(C)n[nH]2)C1` (stereo unspecified): the INHIBITION is listed as 23.5%. The result for `CCCn1c(NCCc2ccccc2)nc2c(C)nn(C)c2c1=O` reads 64.8%. In the case of `CN1CCN(CCc2ncnn2-c2ccc3c(c2)OCO3)CC1`, the INHIBITION stood at 89.9%. With `O=C(C1CCC2(CCN(c3nncs3)CC2)C1)N1CCCC1` (stereo unspecified), the INHIBITION is recorded as -16.9%.

For `O=C1Nc2ccccc2CNC12CCN(CC1CC1)CC2`, the INHIBITION turned out to be 20.1%. Consider `Cc1nnc(N2CC[C@H](OCC3CC3)[C@@H](Cc3ccccc3)C2)s1`, for which the INHIBITION came out at 41.4%.

For `CCC(c1ccccc1)N1CCN(CCO)CC1` (stereo unspecified), the INHIBITION came to 52.1%. In the case of `O=C(CCCN1CCCCC1)N1CCN(C(=O)c2nc[nH]n2)CC1`, the INHIBITION was found to be -15.5%. `COCCN1CCN(c2nc(O)cc(Cc3ccccc3F)n2)CC1`: the INHIBITION is reported as 38.7%.

As to `Cc1cc(N2CCCN(C(=O)Cc3cc(F)cc(F)c3)CC2)ccn1`, the INHIBITION was 28.7%. Consider `O=c1c(NCCNCCO)c(N2CCN(c3ccc(F)cc3)CC2)c1=O`, for which the INHIBITION came out at 23%. `Cc1nnc(CCNC2CCN(c3ncnc4c(C)csc34)CC2)s1`: the INHIBITION was determined as 61.8%. Regarding `O=C(C1CCOC1)N1CCC2(CC1)CN(Cc1nccs1)CCO2` (stereo unspecified), the INHIBITION stood at 15.9%. For `CC1(C)CN(Cc2ccncc2)CCS1(=O)=O`, the INHIBITION is 21.9%. `Cn1cnc2c1C(COCc1cccnc1)N(Cc1nccs1)CC2` (stereo unspecified): the INHIBITION turned out to be 20.1%. In the case of `Cn1cncc1CN1CCC2(CC1)COCCN(S(C)(=O)=O)C2` it was 4.68%; in that of `CC(=O)c1ccc(-n2ccc3nc(N4CCCC4)ncc3c2=O)cc1`, -82.2%; in that of `CCCN(CCc1ccccn1)C(=O)CCc1cnn(C)c1`, 65.2%.

Regarding `Nc1nc2nc(C3CCCN(C(=O)c4cncs4)C3)ccc2s1` (stereo unspecified), the INHIBITION was determined as 18.3%. Take `CC(C)COc1ccccc1CN(C)C(=O)c1cc(=O)[nH]c(=O)[nH]1`: the INHIBITION is 10.6%. With `CC(=O)NC(C(=O)N1CCn2cncc2C1)C(C)C` (stereo unspecified), the INHIBITION is recorded as 29.8%. With `CC(=O)Nc1nc(CN2CCCC2c2cnn(C)c2)cs1` (stereo unspecified), the INHIBITION is reported as 34.9%.

With `CC(CO)(NC(=O)NCc1ccc(Br)s1)C1CC1` (stereo unspecified), the INHIBITION amounted to -12.7%.
